Source: PubChem BioAssay (EPA / NIEHS)
Values joined by “and” are separate entries in the source; they are usually repeats but may differ in a detail not shown here. Equal entries are not always repeated. Active and inactive are the calls of the source. How the source made its calls: active means hit-call score of the fitted dose curve at least 0.9, where 1 is the maximum; inactive means score below 0.9.

What follows are compounds tested on Secreted IgG (sIgG), gene 3500 (assay: BSK_BT_sIgG: BioMAP Diversity Plus: BT Assay for Secreted IgG (sIgG) Biomarker Activity (AID 2284226)). Conditions: primary human B cells with PBMC.
Procedure, shortened: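 Cells (B cells with peripheral blood mononuclear cells) are dosed, cultured 24 h, then supernatant IgG is measured by ELISA. DMSO serves as negative control; curves are fitted for signal increase.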

Structure (SMILES) | outcome | AC50
C=C(C)C(=O)OCCC(F)(F)C(F)(F)C(F)(F)C(F)(F)C(F)(F)C(F)(F)F | inactive | 
CCCCCCCCCCCCCC[N+](C)(C)C |  | 45.3 nM (active)
NCC(F)(F)C(F)(F)C(F)(F)C(F)(F)C(F)(F)C(F)(F)C(F)(F)F | inactive | 
OCCC(F)(F)C(F)(F)C(F)(F)C(F)(F)C(F)(F)C(F)(F)C(F)(F)C(F)(F)F |  | 50.6 µM (active) and 53.6 µM (active)
OCCC(F)(F)C(F)(F)C(F)(F)C(F)(F)C(F)(F)C(F)(F)F | inactive | 
C[C@@H]1C[C@H]2[C@@H]3CCC4=CC(=O)C=C[C@]4(C)[C@@]3(F)[C@@H](O)C[C@]2(C)[C@@]1(O)C(=O)COP(=O)(O)O | inactive | 
